# HIV Env fusion: inhibitors of HIV Env-mediated cell fusion. AID 651610. actives 1.1% (n = 360,000). inhibition, % at 12.3 µM. HeLa-JRFL Env/CEM21 cell fusion, luciferase;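 active = mean replicate inhibition score of at least 50 and every replicate individually at or above 50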;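 note: 0% = plate neutral controls and 100% = maraviroc near 300 nM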
# NSD2 inh: NSD2 (human) methyltransferase inhibition | NSD2 peptide methylation, AlphaScreen, 120 min | inhibition, % at 12.5 µM | actives 0.54% (n = 310,000) | AID 743445; in the data active = inhibition above about 50%
# PAX8 inh HTS: PAX8 transcriptional activity inhibition; RMG-I TPO-luciferase reporter, SteadyGlo, 24 h; inhibition, % at 12.6 µM; actives 1.2% (n = 360,000); AID 652154;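 active = mean replicate inhibition at least 60% with every replicate also reaching 60%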;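 note: luciferase light reporting Pax8 driven TPO promoter activity; plate controls were median of neutral control wells for no effect and mitoxantrone controls for full effect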
# N-glyco inh: N-linked glycosylation inhibition. D54 ERlucT glycosylation luciferase reporter, 24 h; percent of 100 nM tunicamycin response. reporter increase, % at 12.5 µM. actives 0.23% (n = 360,000). AID 588692;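 active = mean luciferase reporter signal, scaled so untreated is 0 and the glycosylation-blocking control 100, at or above a set limit in every replicate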;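 note: luciferase carries N-glycosylation sites so blocking glycosylation raises the light; 0% = median of neutral control wells and 100% = median of 100 nM tunicamycin wells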
# EBV LMP1 NFkB: inhibitors of Epstein-Barr LMP1-induced NF-kappaB reporter | LMP1-induced NF-kappaB luciferase reporter cells, luminescence | inhibition, % at 12.5 µM | actives 0.69% (n = 350,000); in the data active = inhibition above about 41%;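 note: 0% = neutral control wells and 100% = reference inhibitor control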
# Shn3 3UTR inh: inhibitors of Schnurri-3 3'UTR reporter in osteoblasts. AID 588674. actives 0.52% (n = 360,000). Clone20 osteoblast Shn3 3'UTR firefly luciferase, 24 h. inhibition, % at 12.5 µM;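 active = mean inhibition of at least 75% with every replicate also reaching 75%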;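 note: 0% = median of neutral control wells and 100% = pilot-screen positive control compound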
# Numbers without * were called inactive; ? = inconclusive; . = no result given; ! = not active in a repeat; [ ] = remark or other dose. An excerpt weighted towards active compounds, which were near 2.8% of everything screened.
SMILES,HIV Env fusion,NSD2 inh,PAX8 inh HTS,N-glyco inh,EBV LMP1 NFkB,Shn3 3UTR inh
CCOC(=O)c1c[nH]c(=O)c(Br)c1O,-40,-1,6,1,61*,-12
CC#CC[N+](C)(C)CCCCCCCCCCCC,62*,.,83*,1,25,77
COC(=O)C[C@H]1CC[C@H]2[C@@H](COc3ccc(NC(=O)Nc4cc(C)cc(C)c4)cc3C(=O)N2C)O1,21[16.7 µM],.,7,.,.,.
C[C@H]1CCCCO[C@H](CN(C)C(=O)Nc2cccc3ccccc23)[C@@H](C)CN([C@@H](C)CO)C(=O)c2cc(NS(=O)(=O)c3cn(C)cn3)ccc2O1,-9[16.7 µM],.,8,.,.,.
Cc1c(CNCCc2ccccc2Cl)c(C(=O)O)c(C)n1-c1ccccc1,57*,5,16,-4,17,-10
COC(=O)c1ccc2[nH]c3cccc(/C(=C/c4ccccc4)c4ccccc4)c3c2c1,32,.,17,-3,-18,-2
COc1ccc(S(=O)(=O)Nc2cccc3c2O[C@@H](CN(C)Cc2ccc(Cl)c(Cl)c2)[C@H](C)CN([C@H](C)CO)C3=O)cc1,-45[16.7 µM],.,.,.,.,.
COc1ccc([Si](C)(C)[C@H]2[C@H](CCO)O[C@@]3(C(=O)N(Cc4ccccc4)c4ccc(N5CCC5=O)cc43)[C@@H]2C)cc1,31[16.7 µM],.,110*,.,.,.
Cn1nnnc1Sc1ncnc2scc(-c3ccc(-c4ccccc4)cc3)c12,-79,.,77*,-5,28,36
CC(C)N(C(=O)c1sc2cc([N+](=O)[O-])ccc2c1Cl)C(C)C,-69,1,-6,1,14,14
COCCNC(=O)CN(C(=O)CCC(=O)Nc1ccccn1)c1ccc(F)cc1,.,-2,.,-1,-4,-16
COc1ccc(C(=O)O/N=C/c2c(C(F)(F)F)nn(C)c2SCc2ccccc2Cl)cc1,-26,-2,.,53*,-3,83
COc1ccc(C=NNC(=S)NN=Cc2ccc(OC)c(OC)c2)cc1OC,42,0,-118,-4,-4,4
COc1cc(OC)c2c(-c3cccc(-c4sccc4C(C)=O)c3)cc(=O)oc2c1,-244,.,84*,3,-2,13
Cc1ccc(C(=O)Nc2nnc(-c3ccc(C(C)(C)C)cc3)s2)cc1,.,-1,.,1,57*,-18
C[C@@H]1CN([C@@H](C)CO)C(=O)c2cc(NC(=O)Nc3ccc(C(F)(F)F)cc3)ccc2O[C@@H](C)CCCCO[C@H]1CN(C)Cc1ccc(Cl)c(Cl)c1,26[16.7 µM],.,93*,.,.,.
CCCc1cnc(Nc2nc(C(N)Cc3ccc(OC)cc3)cs2)nc1 (stereo not drawn),-48,1,7,-1,.,12
CCn1c(SCC(=O)Nc2cccc(NC(C)=O)c2)nc2c([nH]c3ccccc32)c1=O,.,-2,38,11,-6,7
Cn1cc([N+](=O)[O-])c(C(=O)Nc2sc3c(c2C#N)CCC3)n1,-1,1,-4,-19,-8,95*
CCN(CCO)c1ccc(Nc2cc(-c3ccc(-c4ccccc4)cc3)ncn2)cc1,-1,-2,-4,1,.,-17
COc1ccc(-c2cc(=O)c3cc(F)ccc3[nH]2)cc1,-12,.,-10,-1,-1,-10
CCCc1cn(CC[C@@H]2CC[C@@H](NS(=O)(=O)c3ccccc3Cl)[C@H](CO)O2)nn1,-68[16.7 µM],.,3,.,.,.
C[C@H]1CCCCO[C@H](CN(C)C(=O)Nc2ccc(F)cc2)[C@@H](C)CN([C@@H](C)CO)C(=O)c2cc(NS(=O)(=O)c3ccccc3)ccc2O1,33[16.7 µM],.,20,.,.,.
C[C@@H]1CN([C@@H](C)CO)C(=O)c2cc(NS(=O)(=O)c3ccc(F)cc3)ccc2O[C@H]1CN(C)S(=O)(=O)c1ccc(Cl)cc1,-25[16.7 µM],.,.,.,.,.
c1cnc2c(c1)ccc1cccnc12,-37,2,77*!,-14,18,95*!
SMILES,HIV Env fusion,NSD2 inh,PAX8 inh HTS,N-glyco inh,EBV LMP1 NFkB,Shn3 3UTR inh
Oc1ccc(N=Nc2ccccc2)o1,-15,.,8,20,-1,94*
O=C1c2cccc(OCc3ccc(F)cc3)c2CCN1Cc1ccccc1,77*,4,-7,-11,28,-2
C[C@H]1CN([C@@H](C)CO)S(=O)(=O)c2ccc(-c3ccc(C(=O)N(C)C)cc3)cc2O[C@@H]1CN(C)C(=O)C1CC1,-13[16.7 µM],.,.,.,.,.
O=C(Nc1cc(S(=O)(=O)N2CCCCC2)ccc1Cl)c1ccccc1NS(=O)(=O)c1ccc(F)cc1,71*,15,93*,-6,28,71
O=c1[nH]c(Sc2ccc([N+](=O)[O-])cc2[N+](=O)[O-])nc2ccccc12,11,5,25,10,-6,2
C[C@@H]1CCCCO[C@@H](CN(C)Cc2ccccc2)[C@H](C)CN([C@@H](C)CO)C(=O)c2cc(NC(=O)Nc3ccc(C(F)(F)F)cc3)ccc2O1,?,.,106*,.,.,.
CCn1c(=O)c2cc(C(=O)NCCOC)sc2c2ccccc21,-1,-2,-23,13,0,6
Cc1ccccc1S(=O)(=O)N1[C@H](C#N)[C@H](c2ccc(C#CC3CCCCC3)cc2)[C@H]1CO,-24[16.7 µM],.,-28,.,.,.
CC1(Cc2ccc(Cl)c(Cl)c2)C(=O)Nc2ccc(S(=O)(=O)NC3CCCCC3)cc21 (stereo not drawn),57*,-2,42,-6,.,24
C=C1C(=O)[C@@]23[C@H](O)C[C@@H]4C(C)(C)CC[C@H](O)[C@@]4(C)[C@@H]2CC[C@@H]1[C@H]3O,-133,.,112*,-21,94*,98*
CCN(CC)c1ccc(/C=C2/C(=O)ON=C2C)cc1,-23,7,5,6,14,20
C[C@H](CO)N1C[C@H](C)[C@@H](CN(C)Cc2ccc3c(c2)OCO3)OCCCC[C@H](C)Oc2ccc(NC(=O)Nc3ccc(F)cc3)cc2C1=O,-27[16.7 µM],.,23,.,.,.
O=C(C[C@@H]1C[C@H]2c3cc(NC(=O)C4CCOCC4)ccc3O[C@H]2[C@H](CO)O1)NCc1ccc(Cl)cc1,11[16.7 µM],.,2,.,.,.
Cn1c(N=Nc2ccccc2)nc2ccccc21,-156,8,.,-10,2,-13
C[C@@H]1CN([C@H](C)CO)C(=O)c2cc(NC(=O)Nc3ccc(F)cc3)ccc2O[C@H]1CN(C)Cc1ccc(Oc2ccccc2)cc1,13[16.7 µM],.,.,.,.,.
CCCNC(=O)Nc1ccc2c(c1)C(=O)N(C)[C@@H]1CC[C@@H](CC(=O)NC3CCC3)O[C@H]1CO2,0[16.7 µM],.,-4,.,.,.
C[C@H]1CCCCO[C@@H](CN(C)Cc2ccccc2)[C@@H](C)CN([C@@H](C)CO)C(=O)c2cc(NC(=O)Nc3cccc4ccccc34)ccc2O1,110*[16.7 µM],.,31,.,.,.
Cc1cc(C(=O)Cn2cnc3cc(F)ccc3c2=O)c(C)n1C1CC1,-18,-3,-22,-2,-21,93*
CC(C)C#Cc1ccc2c(c1)O[C@@H](CN(C)C(=O)CC1CC1)[C@@H](C)CN([C@@H](C)CO)S2(=O)=O,-28[16.7 µM],.,-19,.,.,.
Cc1ccc(S(=O)(=O)N(C)C[C@H]2OCCCC[C@@H](C)Oc3ccc(NS(=O)(=O)c4ccc(Cl)cc4)cc3C(=O)N([C@H](C)CO)C[C@@H]2C)cc1,-22[16.7 µM],.,11,.,.,.
